From PubChem BioAssay AID463190 (Sanford-Burnham Center for Chemical Genomics, 2010)
The whole screen tested about 330,000 compounds, of which about 7,300 (2.2%) were called active. This is one part of a sample in which actives are shown more often than they occur. A number with no mark means an inactive call.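 The calls were made as follows: active = inhibition of at least 40%; inactive = the rest.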

Assay: growth inhibitors of tim10-1 mutant yeast, primary screen, luminescence, uHTS (AID 463190);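 also: mutant grown at 25 °C; 0% = DMSO wells with yeast and 100% = wells holding no yeast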
Settings: S. cerevisiae tim10-1 ts strain growth, BacTiter-Glo, 24 h; at 20 µM; active compounds read high

Compound	inhibition
OCCCNC(c1ccccc1)c1ccc(O)cc1 (configuration not stated)	-5.16%
CCCCOc1ccc(C(=O)NCC(=O)OCC(=O)N2CCN(S(=O)(=O)c3ccc(C)cc3C)CC2)cc1	15.7%
CCCn1c(SCC(=O)Nc2ccc(C)c(S(=O)(=O)N3CCOCC3)c2)n[nH]c1=O	11.7%
Fc1ccc(N2CCN(Cc3cnc(Oc4ccc(Br)cc4)s3)CC2)cc1	42.4% (active)
CCn1c(COc2c(C)cccc2C)nnc1SCc1nc2ccccc2c(=O)[nH]1	40.2% (active)
COc1ccc(C(=O)OCC(=O)c2ccc(Cl)s2)c(OC)c1OC	6.36%
CC1(C)CC(=O)C(C=NCCN2CCN(C(=S)Nc3cccc(Cl)c3)CC2)=C(O)C1	6.34%
COc1ccc(C(=O)COC(=O)c2ccc([N+](=O)[O-])s2)cc1OC	57.9% (active)
Cn1cnc(S(=O)(=O)Nc2ccc3c(c2)OCCO3)c1	-19.7%
CNC[C@@H]1Oc2c(NS(C)(=O)=O)cccc2C(=O)N([C@@H](C)CO)C[C@H]1C	-4.12%
O=C(Nc1ccc(Br)cn1)c1ccc([N+](=O)[O-])o1	66.6% (active)
Nc1c(C(=O)O)cnn1-c1ccccc1	2.2%
NC(=O)c1ccc(CN2CCC(Cc3ccccc3)CC2)cc1	-11.2%
O=C(Cc1nc2ccccc2[nH]c1=O)c1ccc(Cl)cc1	5.58%
CCN1CCN(c2ccc(NC(=O)c3cnccn3)cc2)CC1	4.72%
CN(CC(=O)O)C(=O)c1ccccc1	-0.243%
Cc1ccc(COC(=O)CN2C(=O)NC3(CCCC3)C2=O)cc1	23.6%
COc1ccc([N+](=O)[O-])cc1NC(=O)CCc1ccccc1	27.1%
CC(=O)Nc1nc2ccccc2n1Cc1ccc(C)cc1	19%
Cc1nn(C)c(C)c1NS(=O)(=O)c1ccc(OC(F)(F)F)cc1	-1.38%
COC(=O)c1ccc(CNC(=O)c2ccc(S(=O)(=O)N3CCCCCC3)cc2)cc1	14.2%
Cc1c2cnn(CC(=O)NCCCN3CC(C)CC(C)C3)c(=O)c2c(C)n1Cc1ccc(Cl)cc1 (configuration not stated)	-4.29%
